Source: PMC4336329 (PLoS ONE, 2015)
Out of some 310,000 compounds screened, about 14,000 (4.5%) showed an effect of 50% or more. The effect is printed as a negative number. Shown is part of a subset that was picked to be rich in strong results.

Biological target: human ether-à-go-go-related gene (hERG) potassium channel (human, UniProt Q12809)
Assay: primary screen, population patch clamp on CHO cells stably expressing hERG; higher = less effect of the substance
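Note: peak tail current of the secondary pulse compared with the same well before compound.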

Chain of human ether-à-go-go-related gene (hERG) potassium channel (Q12809 whole entry, looked up): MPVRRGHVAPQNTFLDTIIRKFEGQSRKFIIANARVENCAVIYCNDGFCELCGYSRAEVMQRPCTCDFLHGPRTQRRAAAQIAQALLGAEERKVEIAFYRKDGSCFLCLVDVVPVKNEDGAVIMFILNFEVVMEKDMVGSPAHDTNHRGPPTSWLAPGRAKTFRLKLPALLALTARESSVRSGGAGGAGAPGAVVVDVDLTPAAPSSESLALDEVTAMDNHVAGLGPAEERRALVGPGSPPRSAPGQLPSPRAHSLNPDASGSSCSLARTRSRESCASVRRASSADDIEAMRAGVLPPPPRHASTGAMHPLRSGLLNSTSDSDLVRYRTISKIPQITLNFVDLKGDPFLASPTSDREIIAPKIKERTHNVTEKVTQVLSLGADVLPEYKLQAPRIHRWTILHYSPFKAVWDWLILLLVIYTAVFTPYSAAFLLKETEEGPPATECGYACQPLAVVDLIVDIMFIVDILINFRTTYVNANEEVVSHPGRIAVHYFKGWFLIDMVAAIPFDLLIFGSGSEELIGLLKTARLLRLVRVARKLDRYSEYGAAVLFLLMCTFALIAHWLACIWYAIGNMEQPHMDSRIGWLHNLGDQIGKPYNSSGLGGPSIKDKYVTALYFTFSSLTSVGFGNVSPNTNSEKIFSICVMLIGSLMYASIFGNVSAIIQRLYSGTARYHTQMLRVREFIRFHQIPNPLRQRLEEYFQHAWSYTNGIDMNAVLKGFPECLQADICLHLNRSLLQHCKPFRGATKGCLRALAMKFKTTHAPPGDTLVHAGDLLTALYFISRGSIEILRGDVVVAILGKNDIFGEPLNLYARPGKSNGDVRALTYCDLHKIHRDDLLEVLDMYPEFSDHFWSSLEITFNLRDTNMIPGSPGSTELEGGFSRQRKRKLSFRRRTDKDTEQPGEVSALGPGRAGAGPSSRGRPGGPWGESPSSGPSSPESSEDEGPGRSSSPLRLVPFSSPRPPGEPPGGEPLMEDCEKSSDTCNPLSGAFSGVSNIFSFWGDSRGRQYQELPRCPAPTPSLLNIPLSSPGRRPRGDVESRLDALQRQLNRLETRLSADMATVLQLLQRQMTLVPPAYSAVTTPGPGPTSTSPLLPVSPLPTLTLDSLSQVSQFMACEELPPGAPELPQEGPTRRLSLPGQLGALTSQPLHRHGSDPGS

SMILES	hERG current change (%, negative = inhibition) at 10uM [%]
C=CCc1c(C)nc(C)nc1N/N=C/c1ccc([N+](=O)[O-])cc1.Cl	-56.3
N#CC1=C(N)OC2=C(C(=O)CCC2)C12CCN(C(=O)OCc1ccccc1)CC2	-55.9
CCn1cc(C(=O)O)c(=O)c2cnc(N3CCN(C(=S)Nc4ccccc4)CC3)nc21	2.24
O=C(CN1CCC(n2nnc3cc(F)ccc32)CC1)NNC(=O)c1ccccc1	-11.9
Cc1cc(C(F)F)n2nc(C(=O)Nc3sc4c(c3C#N)CCC4)nc2n1	18.3
CC(C)CCOC(=O)C[N+](C)(C)CCOC1CC2CCC1(C)C2(C)C.[Cl-] (centres unmarked)	-16.3
Cc1ccc(CSCc2ccc(C(=O)NC3CC3)o2)cc1	-5.31
O=C(OCc1ccccc1F)c1ccc2c(c1)-c1ccccc1C2=O	16.4
CCN(CCCNC(=O)COc1cc(=O)n(CC)c2ccccc12)Cc1ccccc1	-19.8
CCOC(=O)C1CCN(C(=O)CNC(=O)c2nn(-c3ccc(OC)cc3)c(=O)c3ccccc23)CC1	-9.73
OCC1(Cc2cccc(F)c2)CCN(Cc2ccc3cccc(F)c3n2)CC1	-64.7
O=C(CN1C(=O)S/C(=C\c2ccc(Cl)cc2)C1=O)NCCCn1ccnc1	-68.2
CCCCCCCCOC(=O)c1nc(Cl)c(Cl)c(N)c1Cl	-66.3
Cc1cccc(CSc2nc3c(cc2C#N)CN(C)CC3)c1	-71.2
O=C(CCC1N=C2c3ccccc3N=C(SCc3cccc(Cl)c3)N2C1=O)NCc1ccco1 (centres unmarked)	-42.2
CC(=O)Nc1ccc(NC(=O)c2cc[n+]([O-])cc2)cc1	25.2
C=CCNc1nc(N2CCCC2)nc2ccccc12	-78.3
COc1cccc(C(=O)NCc2nnc(SCC(=O)Nc3nccs3)n2-c2cccc(C)c2)c1	-18.3
N#Cc1ccc(CN2CCN(C(=O)c3ccccc3)CC2)c(Cl)c1	-33.2
COCCNC(=O)CCc1c(C)nc2c(c(C)nn2-c2ccc(C)cc2)c1C	-17.6

SMILES	hERG current change (%, negative = inhibition) at 10uM [%]
Cc1cc(-c2ccccc2)n2ncnc2n1	12.5
Nc1cccc(-n2cccc2)c1	18.5
O=C(Nc1ccccc1C(F)(F)F)C1CCN(C(=O)c2cccs2)CC1	10.5
CN(C)CC(CCCCC(CN(C)C)C(=O)c1ccccc1)C(=O)c1ccccc1 (centres unmarked)	9.78
O=C(CN1C(=O)/C(=C/c2ccccc2)SC1=S)Nc1ncc(Cc2ccccc2)s1	7.31
O=C(O)CCc1n[nH]c(=S)[nH]c1=O	5.81
COCCNCC(=O)N1CCCCCC1.O=C(O)C(=O)O	-24.6
O=C(NC1CC2CCC1C2)C1CCN(S(=O)(=O)c2ccc(-c3nn[nH]n3)cc2)CC1 (centres unmarked)	14.4
CCOc1ccc(C(=O)Nc2cccc3nsnc23)cc1[N+](=O)[O-]	5.23
O=C1C2C3CCCC3=C3CCCC3C2C(=O)N1c1ccccc1 (centres unmarked)	1.8
COc1ccc(NC(=O)CSc2nc3ccccc3c(=O)n2CCCN2CCC(C)CC2)c(OC)c1	-81.6
O=C(Nc1cc2ccccc2oc1=O)c1ccccc1	22.7
CC1CN(C(=O)CCC(=O)NC2CCCCC2)c2ccccc2S1 (centres unmarked)	-19.5
COc1ccc(-c2nn(-c3ccccc3)cc2N)cc1	-3.82
O=C(c1ccc([N+](=O)[O-])s1)N1CCN(c2ccccc2)CC1	-25.8
Cc1cc(C)cc(N(CC(=O)NC2CCCC2)C(=O)CNC(=O)c2cccs2)c1	18
CN(C)c1ccnc(N(Cc2ccccc2)Cc2ccccc2)c1C#N.Cl	-6.74
O=C(Nc1ccc(F)cc1)C1CCN(c2ncnc3c2nc2n3CCCCC2)CC1	-7.35
CCCCN=C1NN=C(c2cccc([N+](=O)[O-])c2)CS1.Cl	-4.82
O=C(CCc1ccccc1Cl)Nc1ccc(S(=O)(=O)N2CCOCC2)cc1	-4.49

SMILES	hERG current change (%, negative = inhibition) at 10uM [%]
CCOC(=O)c1ccc(NC(=O)COc2ccccc2CNCCO)cc1	-24
O=C(NCC(c1ccco1)N1CCc2ccccc2C1)c1ccccc1Br (centres unmarked)	-37.5
CCN(CC(=O)Nc1c(F)cccc1F)C(=O)c1ccc2ccccc2n1	-19.6
Cc1[nH]c2ccccc2c1C(=O)COC(=O)C(C)C	-6.03
CCCCC(=O)N/N=C/c1c(O)n(CCc2ccccc2)c(=O)[nH]c1=O	18.3
O=C(c1cccs1)[C@@H]1[C@@H]2C(=O)N(Cc3ccc4c(c3)OCO4)C(=O)[C@@H]2C2c3ccccc3C=CN21 (some centres unmarked)	-26.7
COc1ccc2nc(N(CCN(C)C)C(=O)c3ccc4c(c3)OCCO4)sc2c1.Cl	-35.3
CCCN1CCC(=O)N([C@H](CO)CC(C)C)CC1	20
O=Cc1cn(CCC(=O)O)nc1-c1cc2ccccc2o1	-5.41
Cc1ccccc1NC(=O)c1ccccc1O	9.03
COc1ccc(CNC(=O)CN(Cc2ccccc2)S(=O)(=O)c2ccc(Cl)cc2)cc1	-61.7
O=C(NCCS(=O)(=O)N1CCN(c2ccccc2)CC1)c1ccco1	-14.5
CSc1cccc(NC(=S)N(CCC(C)C)C2CCN(C(C)C)CC2)c1	-52.5
c1ccc(OCCCn2nnc(-c3ccc(N4CCOCC4)cc3)n2)cc1	15.4
Cc1ccc(C2(c3ccccc3)NC(=O)N(CC(=O)NC3CCS(=O)(=O)C3)C2=O)cc1C (centres unmarked)	-9.17
O=C(NC(=S)NCc1ccc(-c2nc3ccccc3s2)cc1)c1ccco1	34
CCN(CC)CCCN(Cc1cc2cc3c(cc2[nH]c1=O)OCCO3)C(=O)Nc1ccccc1	-41.7
Cl.O=C(/C=C/c1ccc(Br)o1)NCCCN1CCOCC1	7.91
O=C(CSc1nc2nccnc2c(=O)n1Cc1cccs1)Nc1ccccc1	-74.9
